# Measured values: PubChem BioAssay (Tox21)
# Inconclusive results are not listed. A call without a number means that no potency is given here. Activity calls are given as the source filed them. The call rests on the fitted dose curve; in most records, active means well fitted activation curve with a large enough effect in the repeat runs; inconclusive means weak or mixed curves; inactive means no such curve, though single readings can be large or run the other way.
# Target: Nuclear receptor subfamily 1 group I member 2 (Homo sapiens) (UniProt O75469)
# Test: Human pregnane X receptor (PXR) small molecule agonists, qHTS assay (AID 1346982); further: nearly all actives have a fitted effect of over 35% in size
# Settings: PXR-Luc HepG2, CYP3A4 luciferase reporter, 24 h; series mostly up to 92.4 µM
# Procedure, shortened: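 PXR-Luc HepG2 cells (CYP3A4 promoter-driven luciferase) were seeded in medium with 5% charcoal-stripped FBS, left 5 hr at 37 C, then exposed to compounds in DMSO for 24 hr. Luminescence was read after ONE-Glo addition.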
# Potency means the concentration at half of the fitted maximal effect.
# Chain of Nuclear receptor subfamily 1 group I member 2 (Homo sapiens) (O75469 whole entry, looked up): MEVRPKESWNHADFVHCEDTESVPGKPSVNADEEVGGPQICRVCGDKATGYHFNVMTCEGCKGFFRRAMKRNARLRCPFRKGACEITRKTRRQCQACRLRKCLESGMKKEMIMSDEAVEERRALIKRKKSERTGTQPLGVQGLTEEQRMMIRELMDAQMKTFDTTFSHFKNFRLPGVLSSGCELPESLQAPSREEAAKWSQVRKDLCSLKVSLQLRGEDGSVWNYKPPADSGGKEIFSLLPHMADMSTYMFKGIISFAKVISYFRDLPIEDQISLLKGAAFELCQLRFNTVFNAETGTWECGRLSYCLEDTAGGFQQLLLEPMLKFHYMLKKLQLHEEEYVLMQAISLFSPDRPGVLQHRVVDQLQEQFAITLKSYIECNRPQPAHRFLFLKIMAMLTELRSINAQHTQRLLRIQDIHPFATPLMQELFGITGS
row,SMILES,Potency
1,CN1CCN(C2=Nc3cc(F)ccc3Cc3ccccc32)CC1,inactive
2,NC(=O)Cc1cccc(C(=O)c2ccccc2)c1N,inactive
3,CCc1cc(Cl)c(OC)c(C(=O)NC[C@@H]2CCCN2CC)c1O,7.5 µM (active)
4,OCc1ccccc1O,inactive
5,CC1(O)CSC(C)(O)CS1 (centres undefined),inactive
6,O=C(O)[C@@H](O)[C@H](O)[C@H](O)[C@@H](O)C(=O)O,inactive
7,CC(=O)OC(C)OC(C)=O,inactive
8,CCC/C=C/CO,inactive
9,C/C(=N\O)[C@@H](C)NCC(C)(C)CN[C@H](C)/C(C)=N/O,inactive
10,COc1cc2c(cc1N)oc1ccccc12,27.9 µM (active)
11,O=C1CCCCCCCCCCC(=O)OCCO1,inactive
12,Cc1onc(-c2ccccc2)c1C(=O)Cl,inactive
13,C=CCCC=C,inactive
14,CCOC(=O)NCCC[Si](OCC)(OCC)OCC,inactive
15,OCc1c2ccccc2cc2ccccc12,48.7 µM (active)
16,O=C(C(Cl)Cl)N1CCOC12CCCCC2,34.4 µM (active)
17,Cn1cnc2c(F)c(Nc3ccc(Br)cc3Cl)c(C(=O)NOCCO)cc21,inactive

row,SMILES,Potency
1,CCc1nnc(NS(=O)(=O)c2ccc(N)cc2)s1,inactive
2,CN1CCN(c2c(F)cc3c(=O)c(C(=O)O)cn(CCF)c3c2F)CC1,inactive
3,NCCCN1CCN(CCCN)CC1,inactive
4,COC(=O)c1ccc(OC)cc1,inactive
5,NC(=O)NS(=O)(=O)c1ccc(Cl)cc1,inactive
6,CCOC(=O)c1cc(=O)c2c(OCC(COc3cccc4oc(C(=O)OCC)cc(=O)c34)OC(=O)[C@@H](N)CCCCN)cccc2o1,inactive
7,CC(C)=CCC[C@](C)(O)[C@@H]1CC=C(C)CC1,inactive
8,C=C(C)C(=O)OCCOP(=O)(O)O,inactive
9,C[C@]12C(=O)OC(=O)[C@H]1[C@H]1C=C[C@@H]2C1,inactive
10,Cc1ccc([N+](=O)[O-])c(N)c1,66.9 µM (active)
11,O=C(O[C@@H](C(=O)O)[C@@H](OC(=O)c1ccccc1)C(=O)O)c1ccccc1,inactive
12,CCOC(=O)C1CC(=O)C(=C(O)C2CC2)C(=O)C1 (centres undefined),inactive
13,FC(F)(F)C(Cl)(Cl)Cl,inactive
14,COc1ccc(S(=O)(=O)Nc2nnc(CC(C)C)s2)cc1,inactive
15,Cc1ccc([N+](=O)[O-])cc1Cl,61.9 µM (active)
16,CCCCc1ccc2nc(NC(=O)OC)[nH]c2c1,2.98 µM (active)
17,Cc1cc(NS(=O)(=O)c2ccc(N)cc2)nc(C)n1,inactive
